# Source: ChEMBL document CHEMBL1961873, “Compounds: GSK PKIS; Assays: Nanosyn kinase panel” (2012)
# Experiments:
# [1] = biological target: T1, Inhibitor of nuclear factor kappa-B kinase subunit epsilon (Homo sapiens) (UniProt Q14164); details: at 1 µM;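 also: reported values are averaged percent inhibition figures against human IKKε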
# T1 sequence (whole entry): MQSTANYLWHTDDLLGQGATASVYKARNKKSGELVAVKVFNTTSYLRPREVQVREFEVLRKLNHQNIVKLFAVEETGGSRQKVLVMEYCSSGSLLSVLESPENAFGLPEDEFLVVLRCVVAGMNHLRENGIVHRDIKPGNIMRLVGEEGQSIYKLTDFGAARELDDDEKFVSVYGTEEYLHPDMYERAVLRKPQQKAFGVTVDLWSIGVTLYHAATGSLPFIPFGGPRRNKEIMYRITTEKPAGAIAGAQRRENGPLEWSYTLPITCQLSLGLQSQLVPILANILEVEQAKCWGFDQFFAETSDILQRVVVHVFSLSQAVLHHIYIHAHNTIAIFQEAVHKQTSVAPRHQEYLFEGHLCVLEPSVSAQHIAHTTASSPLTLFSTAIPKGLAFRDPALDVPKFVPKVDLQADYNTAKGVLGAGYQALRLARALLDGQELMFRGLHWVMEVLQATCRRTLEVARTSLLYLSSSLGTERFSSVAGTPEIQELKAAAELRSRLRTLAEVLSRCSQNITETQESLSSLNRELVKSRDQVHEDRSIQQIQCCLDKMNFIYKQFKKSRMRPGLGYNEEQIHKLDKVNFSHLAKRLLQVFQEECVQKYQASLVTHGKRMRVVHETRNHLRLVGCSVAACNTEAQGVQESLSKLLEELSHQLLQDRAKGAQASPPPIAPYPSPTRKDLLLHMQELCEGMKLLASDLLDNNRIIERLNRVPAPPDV
# [2] = biological target: T2, Serine/threonine-protein kinase Nek1 (Homo sapiens) (UniProt Q96PY6); details: at 0.1 µM
# T2 sequence (whole entry): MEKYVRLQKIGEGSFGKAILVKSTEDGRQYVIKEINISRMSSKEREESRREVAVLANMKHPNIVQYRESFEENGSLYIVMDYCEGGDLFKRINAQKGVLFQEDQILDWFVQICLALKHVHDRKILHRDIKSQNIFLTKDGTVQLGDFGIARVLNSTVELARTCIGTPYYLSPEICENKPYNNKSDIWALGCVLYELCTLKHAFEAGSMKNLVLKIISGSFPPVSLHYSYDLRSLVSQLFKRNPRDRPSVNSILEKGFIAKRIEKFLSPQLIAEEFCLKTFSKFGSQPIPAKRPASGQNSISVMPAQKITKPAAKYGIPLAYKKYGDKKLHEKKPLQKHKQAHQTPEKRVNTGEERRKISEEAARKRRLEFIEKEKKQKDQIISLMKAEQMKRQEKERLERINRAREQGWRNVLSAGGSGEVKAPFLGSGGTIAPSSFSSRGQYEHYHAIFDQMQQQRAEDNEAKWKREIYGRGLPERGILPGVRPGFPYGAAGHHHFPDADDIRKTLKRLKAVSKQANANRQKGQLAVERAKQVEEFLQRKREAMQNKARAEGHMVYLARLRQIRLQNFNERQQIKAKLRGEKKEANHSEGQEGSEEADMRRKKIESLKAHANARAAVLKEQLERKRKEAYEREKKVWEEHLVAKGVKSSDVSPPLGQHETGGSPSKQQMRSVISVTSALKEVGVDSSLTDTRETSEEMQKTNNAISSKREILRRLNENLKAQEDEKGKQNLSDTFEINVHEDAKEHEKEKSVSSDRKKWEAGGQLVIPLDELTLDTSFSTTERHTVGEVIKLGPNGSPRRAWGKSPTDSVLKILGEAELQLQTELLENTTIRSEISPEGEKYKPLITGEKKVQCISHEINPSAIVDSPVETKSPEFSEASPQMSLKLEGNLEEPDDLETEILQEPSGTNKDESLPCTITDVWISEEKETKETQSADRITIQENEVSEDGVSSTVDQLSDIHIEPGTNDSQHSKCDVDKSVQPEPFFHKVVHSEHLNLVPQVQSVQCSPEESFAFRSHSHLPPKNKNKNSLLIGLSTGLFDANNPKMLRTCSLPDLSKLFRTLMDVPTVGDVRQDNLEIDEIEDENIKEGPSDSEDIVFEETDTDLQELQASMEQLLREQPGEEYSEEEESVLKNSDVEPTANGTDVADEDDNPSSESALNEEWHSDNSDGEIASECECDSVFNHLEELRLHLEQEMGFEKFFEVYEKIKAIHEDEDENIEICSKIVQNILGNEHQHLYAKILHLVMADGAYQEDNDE
# [3] = biological target: T2, Serine/threonine-protein kinase Nek1 (Homo sapiens); details: at 1 µM
# [4] = biological target: T3, Serine/threonine-protein kinase Nek2 (Homo sapiens) (UniProt P51955); details: at 0.1 µM
# T3 sequence (whole entry): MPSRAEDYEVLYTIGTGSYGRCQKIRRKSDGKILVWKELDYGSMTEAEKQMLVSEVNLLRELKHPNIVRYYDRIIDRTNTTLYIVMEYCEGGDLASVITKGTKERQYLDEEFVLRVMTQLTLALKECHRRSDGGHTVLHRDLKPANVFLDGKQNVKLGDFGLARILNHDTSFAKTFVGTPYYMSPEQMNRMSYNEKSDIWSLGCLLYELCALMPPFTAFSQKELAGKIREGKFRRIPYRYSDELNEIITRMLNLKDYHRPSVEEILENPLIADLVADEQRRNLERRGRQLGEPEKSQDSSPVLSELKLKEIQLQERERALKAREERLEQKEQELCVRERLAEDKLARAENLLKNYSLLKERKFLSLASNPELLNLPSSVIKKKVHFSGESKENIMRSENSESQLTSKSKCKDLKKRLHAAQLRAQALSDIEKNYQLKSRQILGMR
# [5] = biological target: T3, Serine/threonine-protein kinase Nek2 (Homo sapiens); details: at 1 µM
# [6] = biological target: Serine/threonine-protein kinase Nek6 (Homo sapiens) (UniProt Q9HC98); details: at 0.1 µM
# [7] = biological target: Serine/threonine-protein kinase Nek6 (Homo sapiens) (UniProt Q9HC98); details: at 1 µM
# [8] = biological target: Serine/threonine-protein kinase Nek7 (Homo sapiens) (UniProt Q8TDX7); details: at 0.1 µM
# [9] = biological target: Serine/threonine-protein kinase Nek7 (Homo sapiens) (UniProt Q8TDX7); details: at 1 µM
# [10] = biological target: T4, Serine/threonine-protein kinase Nek9 (Homo sapiens) (UniProt Q8TD19); details: at 0.1 µM
# T4 sequence (whole entry): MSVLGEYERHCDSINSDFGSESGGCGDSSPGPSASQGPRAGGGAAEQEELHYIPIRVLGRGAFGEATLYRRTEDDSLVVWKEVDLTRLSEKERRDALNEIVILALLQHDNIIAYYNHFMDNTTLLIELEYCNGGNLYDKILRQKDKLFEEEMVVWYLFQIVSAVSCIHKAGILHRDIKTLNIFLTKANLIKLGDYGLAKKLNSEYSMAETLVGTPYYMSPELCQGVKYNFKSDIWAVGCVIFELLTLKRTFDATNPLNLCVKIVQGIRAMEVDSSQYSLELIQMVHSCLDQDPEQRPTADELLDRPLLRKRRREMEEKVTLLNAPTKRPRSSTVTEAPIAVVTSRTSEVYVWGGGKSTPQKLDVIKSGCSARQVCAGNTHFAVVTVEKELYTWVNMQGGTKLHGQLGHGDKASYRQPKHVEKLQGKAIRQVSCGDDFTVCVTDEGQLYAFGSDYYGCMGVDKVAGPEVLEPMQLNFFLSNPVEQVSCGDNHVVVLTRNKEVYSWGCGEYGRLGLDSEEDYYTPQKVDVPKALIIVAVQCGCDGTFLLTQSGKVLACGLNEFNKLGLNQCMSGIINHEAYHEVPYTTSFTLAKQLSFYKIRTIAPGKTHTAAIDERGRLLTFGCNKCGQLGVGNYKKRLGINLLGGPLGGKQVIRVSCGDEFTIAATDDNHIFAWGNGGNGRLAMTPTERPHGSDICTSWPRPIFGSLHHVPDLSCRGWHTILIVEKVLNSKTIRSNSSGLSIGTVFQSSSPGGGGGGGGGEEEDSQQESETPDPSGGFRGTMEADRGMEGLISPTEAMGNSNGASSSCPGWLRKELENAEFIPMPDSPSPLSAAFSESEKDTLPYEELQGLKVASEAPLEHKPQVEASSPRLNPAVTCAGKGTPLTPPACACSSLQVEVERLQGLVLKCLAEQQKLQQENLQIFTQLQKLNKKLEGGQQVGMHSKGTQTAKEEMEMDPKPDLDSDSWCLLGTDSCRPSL
# [11] = biological target: T4, Serine/threonine-protein kinase Nek9 (Homo sapiens); details: at 1 µM
# [12] = biological target: Serine/threonine-protein kinase PLK1 (Homo sapiens) (UniProt P53350); details: at 0.1 µM
# [13] = biological target: Serine/threonine-protein kinase PLK1 (Homo sapiens) (UniProt P53350); details: at 1 µM
# [14] = biological target: T5, Dual specificity protein kinase TTK (Homo sapiens) (UniProt P33981); details: at 0.1 µM
# T5 sequence (whole entry): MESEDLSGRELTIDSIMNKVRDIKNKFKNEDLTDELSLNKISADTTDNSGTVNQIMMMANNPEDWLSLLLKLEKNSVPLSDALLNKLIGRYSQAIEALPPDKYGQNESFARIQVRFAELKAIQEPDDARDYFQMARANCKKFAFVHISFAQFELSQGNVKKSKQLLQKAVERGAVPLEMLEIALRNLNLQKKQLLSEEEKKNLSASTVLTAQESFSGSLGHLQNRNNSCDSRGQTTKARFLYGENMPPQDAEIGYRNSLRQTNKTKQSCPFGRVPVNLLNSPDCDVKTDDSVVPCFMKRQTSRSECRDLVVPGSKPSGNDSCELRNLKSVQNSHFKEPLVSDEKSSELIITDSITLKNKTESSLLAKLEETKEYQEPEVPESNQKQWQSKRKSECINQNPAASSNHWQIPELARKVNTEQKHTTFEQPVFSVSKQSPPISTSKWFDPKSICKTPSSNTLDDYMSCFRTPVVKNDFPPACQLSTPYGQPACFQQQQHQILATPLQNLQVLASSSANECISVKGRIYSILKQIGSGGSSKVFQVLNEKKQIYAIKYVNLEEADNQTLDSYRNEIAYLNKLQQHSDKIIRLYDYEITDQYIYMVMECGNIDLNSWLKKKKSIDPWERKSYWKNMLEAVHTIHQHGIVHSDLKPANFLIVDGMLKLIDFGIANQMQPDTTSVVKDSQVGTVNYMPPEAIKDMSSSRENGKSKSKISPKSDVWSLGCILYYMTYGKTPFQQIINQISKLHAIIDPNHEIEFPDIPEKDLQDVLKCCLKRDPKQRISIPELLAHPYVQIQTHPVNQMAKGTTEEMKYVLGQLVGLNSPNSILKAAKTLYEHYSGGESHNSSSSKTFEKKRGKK
# [15] = system: T6, Receptor-type tyrosine-protein kinase FLT3 (Homo sapiens), P36888 [D835Y]; details: at 1 µM
# T6 sequence (whole entry): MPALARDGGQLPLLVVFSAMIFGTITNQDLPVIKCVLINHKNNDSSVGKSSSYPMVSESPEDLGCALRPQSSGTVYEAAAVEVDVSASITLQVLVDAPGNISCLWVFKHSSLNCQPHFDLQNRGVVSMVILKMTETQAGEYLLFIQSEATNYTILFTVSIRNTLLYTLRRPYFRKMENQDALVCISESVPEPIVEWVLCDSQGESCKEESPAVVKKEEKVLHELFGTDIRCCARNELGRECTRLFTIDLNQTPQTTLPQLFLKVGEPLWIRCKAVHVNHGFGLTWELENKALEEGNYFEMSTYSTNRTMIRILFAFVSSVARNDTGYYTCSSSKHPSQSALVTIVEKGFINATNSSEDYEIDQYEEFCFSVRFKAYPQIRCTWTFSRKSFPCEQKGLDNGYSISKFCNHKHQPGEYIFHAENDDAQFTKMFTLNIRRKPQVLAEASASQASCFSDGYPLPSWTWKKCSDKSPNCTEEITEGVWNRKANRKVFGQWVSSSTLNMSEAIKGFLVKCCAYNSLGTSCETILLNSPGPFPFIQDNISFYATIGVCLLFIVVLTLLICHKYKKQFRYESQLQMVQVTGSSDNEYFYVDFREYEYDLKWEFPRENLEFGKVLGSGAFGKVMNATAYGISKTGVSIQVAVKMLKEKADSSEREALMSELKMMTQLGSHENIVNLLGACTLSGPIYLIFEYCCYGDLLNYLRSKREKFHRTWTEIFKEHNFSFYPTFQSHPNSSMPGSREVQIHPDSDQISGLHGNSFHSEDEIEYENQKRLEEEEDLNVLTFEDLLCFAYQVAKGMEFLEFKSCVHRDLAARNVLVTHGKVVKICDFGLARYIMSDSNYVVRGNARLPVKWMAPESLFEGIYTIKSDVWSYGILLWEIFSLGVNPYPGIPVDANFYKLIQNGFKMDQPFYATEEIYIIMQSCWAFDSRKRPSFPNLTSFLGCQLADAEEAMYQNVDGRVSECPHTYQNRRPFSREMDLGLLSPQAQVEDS
# [16] = biological target: Vascular endothelial growth factor receptor 3 (Homo sapiens) (UniProt P35916); details: at 0.1 µM
# [17] = biological target: Vascular endothelial growth factor receptor 3 (Homo sapiens) (UniProt P35916); details: at 1 µM
# [18] = biological target: Macrophage colony-stimulating factor 1 receptor (Homo sapiens) (UniProt P07333); details: at 0.1 µM
# [19] = biological target: Macrophage colony-stimulating factor 1 receptor (Homo sapiens) (UniProt P07333); details: at 1 µM
# [20] = biological target: Tyrosine-protein kinase Fyn (Homo sapiens) (UniProt P06241); details: at 0.1 µM
# Tyrosine-protein kinase Fyn (Homo sapiens), sequence (P06241 2-537 limits assumed): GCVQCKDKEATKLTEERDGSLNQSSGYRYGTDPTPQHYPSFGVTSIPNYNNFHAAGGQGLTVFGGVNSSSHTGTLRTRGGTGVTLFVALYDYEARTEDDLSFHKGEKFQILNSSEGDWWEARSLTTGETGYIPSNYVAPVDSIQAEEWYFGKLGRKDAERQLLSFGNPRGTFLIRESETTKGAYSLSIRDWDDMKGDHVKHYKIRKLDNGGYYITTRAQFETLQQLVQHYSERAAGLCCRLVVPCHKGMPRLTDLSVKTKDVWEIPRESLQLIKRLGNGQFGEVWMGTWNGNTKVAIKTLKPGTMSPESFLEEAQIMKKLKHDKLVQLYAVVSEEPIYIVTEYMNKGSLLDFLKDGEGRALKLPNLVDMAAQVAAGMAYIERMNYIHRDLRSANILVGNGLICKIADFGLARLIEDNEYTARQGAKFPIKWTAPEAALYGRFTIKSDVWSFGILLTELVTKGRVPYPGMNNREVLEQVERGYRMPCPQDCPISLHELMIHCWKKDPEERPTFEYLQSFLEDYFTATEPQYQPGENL
# Serine/threonine-protein kinase Nek6 (Homo sapiens), sequence (Q9HC98 whole entry): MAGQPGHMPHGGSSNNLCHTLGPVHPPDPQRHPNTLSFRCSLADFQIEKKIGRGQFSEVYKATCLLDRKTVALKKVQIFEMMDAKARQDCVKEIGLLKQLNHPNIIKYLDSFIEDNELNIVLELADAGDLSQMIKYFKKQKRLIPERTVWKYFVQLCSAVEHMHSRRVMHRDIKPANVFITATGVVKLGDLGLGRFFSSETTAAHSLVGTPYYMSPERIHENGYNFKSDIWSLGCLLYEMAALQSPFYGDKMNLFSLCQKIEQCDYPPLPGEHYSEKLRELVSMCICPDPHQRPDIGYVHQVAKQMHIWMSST
# Serine/threonine-protein kinase PLK1 (Homo sapiens), sequence (P53350 whole entry): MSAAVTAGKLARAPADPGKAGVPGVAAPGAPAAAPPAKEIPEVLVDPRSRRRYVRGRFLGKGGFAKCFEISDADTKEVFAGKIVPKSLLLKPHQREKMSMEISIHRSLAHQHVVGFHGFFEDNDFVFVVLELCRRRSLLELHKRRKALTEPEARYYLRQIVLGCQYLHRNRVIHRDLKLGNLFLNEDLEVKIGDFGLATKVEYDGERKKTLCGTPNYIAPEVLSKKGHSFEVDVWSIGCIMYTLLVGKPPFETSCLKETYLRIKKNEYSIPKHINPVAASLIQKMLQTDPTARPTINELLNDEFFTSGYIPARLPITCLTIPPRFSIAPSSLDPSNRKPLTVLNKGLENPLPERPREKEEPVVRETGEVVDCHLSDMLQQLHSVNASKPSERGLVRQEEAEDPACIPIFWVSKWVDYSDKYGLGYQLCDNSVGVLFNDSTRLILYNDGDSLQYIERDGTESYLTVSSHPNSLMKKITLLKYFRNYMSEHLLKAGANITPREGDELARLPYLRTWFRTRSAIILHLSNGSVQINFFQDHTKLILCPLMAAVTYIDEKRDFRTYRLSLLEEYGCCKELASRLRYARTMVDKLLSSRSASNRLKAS
# Serine/threonine-protein kinase Nek7 (Homo sapiens), sequence (Q8TDX7 whole entry, looked up): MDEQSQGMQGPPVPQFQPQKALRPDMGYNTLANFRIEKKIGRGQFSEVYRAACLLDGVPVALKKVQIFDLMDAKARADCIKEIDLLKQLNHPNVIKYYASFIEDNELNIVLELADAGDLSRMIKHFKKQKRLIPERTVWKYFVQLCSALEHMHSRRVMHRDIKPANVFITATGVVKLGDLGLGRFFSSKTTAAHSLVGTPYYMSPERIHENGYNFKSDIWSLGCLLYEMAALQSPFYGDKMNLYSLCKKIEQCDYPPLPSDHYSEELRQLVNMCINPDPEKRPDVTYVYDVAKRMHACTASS
# Vascular endothelial growth factor receptor 3 (Homo sapiens), sequence (P35916 whole entry): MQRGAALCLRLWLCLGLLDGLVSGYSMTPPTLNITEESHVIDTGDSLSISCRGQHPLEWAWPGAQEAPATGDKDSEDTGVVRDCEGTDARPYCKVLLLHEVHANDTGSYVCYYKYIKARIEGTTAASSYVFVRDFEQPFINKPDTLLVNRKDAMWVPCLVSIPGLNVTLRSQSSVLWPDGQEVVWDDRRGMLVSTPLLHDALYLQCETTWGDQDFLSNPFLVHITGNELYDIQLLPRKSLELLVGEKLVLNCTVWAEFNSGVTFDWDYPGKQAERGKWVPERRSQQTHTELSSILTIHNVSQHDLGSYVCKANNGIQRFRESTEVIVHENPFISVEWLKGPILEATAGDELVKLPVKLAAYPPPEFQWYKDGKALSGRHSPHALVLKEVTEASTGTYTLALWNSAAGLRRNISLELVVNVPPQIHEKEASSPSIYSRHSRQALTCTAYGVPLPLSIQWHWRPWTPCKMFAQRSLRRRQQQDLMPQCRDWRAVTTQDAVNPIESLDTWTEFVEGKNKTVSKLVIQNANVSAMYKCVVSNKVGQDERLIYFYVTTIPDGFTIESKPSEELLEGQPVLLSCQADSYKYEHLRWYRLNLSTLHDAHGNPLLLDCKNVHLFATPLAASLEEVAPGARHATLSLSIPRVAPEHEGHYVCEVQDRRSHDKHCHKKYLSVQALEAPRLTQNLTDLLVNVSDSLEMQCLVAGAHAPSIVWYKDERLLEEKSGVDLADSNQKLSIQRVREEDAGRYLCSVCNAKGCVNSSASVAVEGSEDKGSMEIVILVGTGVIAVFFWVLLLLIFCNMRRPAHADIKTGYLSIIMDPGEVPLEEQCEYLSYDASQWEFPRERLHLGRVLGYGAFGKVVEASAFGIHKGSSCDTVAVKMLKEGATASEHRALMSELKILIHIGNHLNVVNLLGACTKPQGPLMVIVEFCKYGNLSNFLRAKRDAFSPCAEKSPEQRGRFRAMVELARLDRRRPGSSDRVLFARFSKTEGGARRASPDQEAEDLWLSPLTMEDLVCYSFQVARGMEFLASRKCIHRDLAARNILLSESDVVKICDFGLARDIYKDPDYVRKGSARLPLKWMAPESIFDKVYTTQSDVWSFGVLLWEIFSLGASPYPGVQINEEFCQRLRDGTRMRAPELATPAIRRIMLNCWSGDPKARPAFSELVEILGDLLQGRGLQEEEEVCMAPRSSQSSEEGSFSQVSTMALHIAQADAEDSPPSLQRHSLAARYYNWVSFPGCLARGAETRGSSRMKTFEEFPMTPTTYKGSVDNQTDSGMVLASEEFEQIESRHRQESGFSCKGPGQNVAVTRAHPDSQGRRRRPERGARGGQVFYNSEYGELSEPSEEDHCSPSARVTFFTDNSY
# Macrophage colony-stimulating factor 1 receptor (Homo sapiens), sequence (P07333 whole entry): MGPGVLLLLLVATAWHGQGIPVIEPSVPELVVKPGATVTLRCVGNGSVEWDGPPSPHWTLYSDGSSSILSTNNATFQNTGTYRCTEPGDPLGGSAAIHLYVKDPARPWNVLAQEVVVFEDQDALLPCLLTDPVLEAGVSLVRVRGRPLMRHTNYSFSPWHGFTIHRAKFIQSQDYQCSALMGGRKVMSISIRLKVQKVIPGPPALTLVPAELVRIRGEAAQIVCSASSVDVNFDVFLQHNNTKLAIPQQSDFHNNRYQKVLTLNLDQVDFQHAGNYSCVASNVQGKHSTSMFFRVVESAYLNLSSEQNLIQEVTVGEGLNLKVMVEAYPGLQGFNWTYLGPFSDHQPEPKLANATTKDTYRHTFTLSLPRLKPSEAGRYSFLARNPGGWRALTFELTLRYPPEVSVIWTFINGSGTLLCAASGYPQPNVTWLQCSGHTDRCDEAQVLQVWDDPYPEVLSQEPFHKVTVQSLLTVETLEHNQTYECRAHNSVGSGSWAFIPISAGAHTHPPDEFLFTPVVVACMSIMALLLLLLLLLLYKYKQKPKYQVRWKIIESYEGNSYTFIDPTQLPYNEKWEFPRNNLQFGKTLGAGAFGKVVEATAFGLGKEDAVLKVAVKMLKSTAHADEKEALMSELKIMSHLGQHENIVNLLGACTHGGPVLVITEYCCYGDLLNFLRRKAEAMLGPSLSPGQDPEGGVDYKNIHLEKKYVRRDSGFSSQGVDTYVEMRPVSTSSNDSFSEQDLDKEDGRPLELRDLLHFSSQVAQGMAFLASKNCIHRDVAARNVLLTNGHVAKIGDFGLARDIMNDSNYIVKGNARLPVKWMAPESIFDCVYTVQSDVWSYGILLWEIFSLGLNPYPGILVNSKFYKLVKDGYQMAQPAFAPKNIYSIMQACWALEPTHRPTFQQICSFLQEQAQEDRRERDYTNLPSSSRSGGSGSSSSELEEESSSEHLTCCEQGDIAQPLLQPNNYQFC
SMILES,inhibition [1] [%],inhibition [2] [%],inhibition [3] [%],inhibition [4] [%],inhibition [5] [%],inhibition [6] [%],inhibition [7] [%],inhibition [8] [%],inhibition [9] [%],inhibition [10] [%],inhibition [11] [%],inhibition [12] [%],inhibition [13] [%],inhibition [14] [%],inhibition [15] [%],inhibition [16] [%],inhibition [17] [%],inhibition [18] [%],inhibition [19] [%],inhibition [20] [%]
O=C(O[C@H]1CN[C@H](C#Cc2cc3ncnc(Nc4ccc(Cc5ccccc5)cc4)c3s2)C1)N1CCOCC1,3.15,1.41,1.96,2.89,4.01,1.71,1.61,2.18,2.21,4.6,7.49,1.59,1.47,3.54,-0.77,-2.62,4.62,-3.48,3.66,-0.06
CCN(CC)S(=O)(=O)c1ccc(OC)c(Nc2ncc(-c3ccccc3)o2)c1,1.73,-0.43,1.95,0.46,-0.71,1.9,1.12,-0.6,-0.03,2.38,1.83,0.06,0.24,2.04,69.9,30.9,85.5,42.4,84.8,6.94
